Experimental data as given in article PMC4336329 (PLoS ONE, 2015).
In all, about 310,000 compounds went through this assay and about 14,000 (4.5%) showed an effect of 50% or more. Effects have a minus sign here. The list comes from a sample in which strong results are over-represented; it also holds similar structures and randomly drawn compounds.

What follows are molecules tested against human ether-à-go-go-related gene (hERG) potassium channel (human, UniProt Q12809) (assay: primary screen, population patch clamp on CHO cells stably expressing hERG; higher = less effect of the substance).
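Further: peak tail current of the secondary pulse compared with the same well before compound.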

Sequence of human ether-à-go-go-related gene (hERG) potassium channel (Q12809 whole entry, looked up): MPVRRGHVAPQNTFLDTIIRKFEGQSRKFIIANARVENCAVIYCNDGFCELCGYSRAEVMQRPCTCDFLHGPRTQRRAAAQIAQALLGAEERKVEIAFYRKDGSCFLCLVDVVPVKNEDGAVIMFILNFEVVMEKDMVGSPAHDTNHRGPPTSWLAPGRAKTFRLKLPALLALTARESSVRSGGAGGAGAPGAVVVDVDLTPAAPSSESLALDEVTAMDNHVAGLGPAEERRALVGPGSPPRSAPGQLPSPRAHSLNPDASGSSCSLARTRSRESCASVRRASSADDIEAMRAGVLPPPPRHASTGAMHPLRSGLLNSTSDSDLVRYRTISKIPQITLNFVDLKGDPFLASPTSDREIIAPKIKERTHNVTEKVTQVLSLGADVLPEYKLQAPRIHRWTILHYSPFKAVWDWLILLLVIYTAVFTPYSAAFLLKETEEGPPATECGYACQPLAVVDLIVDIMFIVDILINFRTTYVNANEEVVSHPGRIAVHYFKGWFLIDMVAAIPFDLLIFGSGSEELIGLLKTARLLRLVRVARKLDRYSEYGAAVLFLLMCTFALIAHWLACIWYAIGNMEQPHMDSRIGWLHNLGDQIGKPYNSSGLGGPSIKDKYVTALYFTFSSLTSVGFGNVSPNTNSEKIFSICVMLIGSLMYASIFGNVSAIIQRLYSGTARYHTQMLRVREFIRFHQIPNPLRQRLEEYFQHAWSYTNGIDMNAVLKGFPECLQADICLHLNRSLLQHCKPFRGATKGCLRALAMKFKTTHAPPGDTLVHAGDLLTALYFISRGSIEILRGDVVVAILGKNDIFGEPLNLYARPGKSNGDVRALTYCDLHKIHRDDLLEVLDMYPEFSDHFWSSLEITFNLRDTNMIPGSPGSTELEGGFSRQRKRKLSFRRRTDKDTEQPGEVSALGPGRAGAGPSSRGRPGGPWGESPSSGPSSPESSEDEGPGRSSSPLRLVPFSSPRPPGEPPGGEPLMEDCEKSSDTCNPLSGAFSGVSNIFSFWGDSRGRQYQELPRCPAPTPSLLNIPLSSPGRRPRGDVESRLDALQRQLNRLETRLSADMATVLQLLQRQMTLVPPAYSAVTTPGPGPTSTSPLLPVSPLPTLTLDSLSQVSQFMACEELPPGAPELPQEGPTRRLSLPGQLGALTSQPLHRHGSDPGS

| Compound | hERG current change (%, negative = inhibition) at 10uM [%] |
| --- | --- |
| OCc1ccccc1OCCCOc1cccc2cccnc12 | -3.4 |
| Br.N=c1n(CCc2ccccc2)c2ccccc2n1Cc1ccccc1F | -62.6 |
| O=C(Nc1ncc2c(n1)CC(c1cccc(Cl)c1)CC2=O)c1ccco1 (stereo not shown) | -39 |
| CCCN1CCC(=O)N([C@H](CSc2ccc(Br)cc2)c2ccccc2)CC1 | -76.2 |
| Cc1cc(C)c(NC(=O)CSc2ccc(-c3ccccn3)nn2)c(C)c1 | 17.9 |
| CCCCc1cc(=O)oc2c3c(cc(OCC(=O)NCCCO)c12)OC(C)(C)CC3 | -18.1 |
| CCN(CC(=O)NCCCN1CCOCC1)S(=O)(=O)c1cc(Cl)ccc1Cl | 6.16 |
| C=CCOc1ccc(-c2nc3c(c(=O)[nH]c(=O)n3CCC)n2CCCC)cc1 | -5.34 |
| Cc1ccc(NS(=O)(=O)c2cc([N+](=O)[O-])ccc2NNC(=S)Nc2cccc(Cl)c2)c(C)c1 | 26 |
| CCOC(=O)C1CCN(CCC(=O)Nc2ccc(F)cc2)CC1 | -31 |
| CCc1ccccc1OCCCN1CCCC1.O=C(O)C(=O)O | -17.6 |
| c1ccc(COCCC2CO2)cc1 (stereo not shown) | 5.49 |
| C#Cc1ccc([C@H]2C=C(C(=O)N3CCN(Cc4ccccc4)CC3)O[C@@H](OCc3ccc(CO)cc3)C2)cc1 | -13.3 |
| CN1CCN(c2oc(-c3ccccc3)nc2S(=O)(=O)c2ccc(Br)cc2)CC1 | -68.6 |
| CCN(CC(=O)NCc1ccc(F)cc1)C(=O)COc1ccc2ccccc2c1 | -70.5 |
| CCOC(=O)c1c(NC(=S)Nc2ccc(OC)cc2)sc2c1CCC2 | 14 |
| COc1ccc2nc(NC(=O)C3CCN(S(=O)(=O)c4cccs4)CC3)sc2c1 | -13.6 |
| COc1ccccc1-c1cc(C(=O)NC2CCN(C)CC2)c2ccc(Cl)c(C)c2n1 | -42 |
| CN(C)CCCN(C(=O)c1ccc2c(c1)OCCO2)c1nc2ccc(Cl)cc2s1.Cl | -39.9 |
| COc1cc2c(cc1OC)CN(c1nc(CN3CCCCC3)nc3sc4c(c13)CCCC4)CC2 | -81.2 |
| O=C(c1ccccc1)c1n[nH]c(-c2ccccc2)cc1=O | 30.9 |
| COc1ccc(CCN2CC(C(=O)N(C)Cc3cccnc3)CC2=O)cc1OC (stereo not shown) | 8.53 |
| OCCN1CCN(c2nc(-c3ccccc3O)nc3ccccc23)CC1 | -25.1 |
| Cc1ccc(C(=O)N/C(=C\c2ccc(-c3ccc([N+](=O)[O-])cc3)o2)C(=O)NC2CCS(=O)(=O)C2)cc1 (stereo not shown) | -28.2 |
| COC(=O)[C@]1(CC(C)C)N[C@H](c2ccc(-c3ccc(F)cc3)cc2)[C@@H]2C(=O)N(C)C(=O)[C@@H]21.O=C(O)C(F)(F)F | -15.7 |
| Cl.O=C(Nc1nnc(CCN2CCCCC2)s1)c1ccccc1 | 4.58 |
| Cc1ccc(N(CC(O)CN2CCCCC2)S(=O)(=O)c2ccccc2[N+](=O)[O-])cc1 (stereo not shown) | -70.9 |
| Cc1cc(S(=O)(=O)N2CCN(c3c(C)cccc3C)CC2)ccc1F | -4.1 |

| Compound | hERG current change (%, negative = inhibition) at 10uM [%] |
| --- | --- |
| CCN1CCN(C(=O)CS(=O)Cc2nc(-c3cccc(C)c3)oc2C)CC1 (stereo not shown) | 3.36 |
| CCOCCCNC(=O)c1ccc2c(c1)N(CC)C(=O)c1ccccc1S2=O (stereo not shown) | 16.2 |
| COc1cccc(CNC(=O)CSC(=S)N2CCCC2)c1 | 2.79 |
| COC(=O)CN1CCN(C(=O)c2ccco2)CC1 | 10 |
| Cc1ccc(S(=O)(=O)N2CCN(C(=O)c3ccc(N4CCCCC4)c([N+](=O)[O-])c3)CC2)cc1 | -10.2 |
| CCN(CC)C(=O)CC(c1ccc(OC)cc1)c1c(O)cc(OC)cc1OC (stereo not shown) | -1.57 |
| CCN(CC)CCC(c1ccc2c(c1)OCO2)c1c(OC)cc(OC)c2ccc(=O)oc12 (stereo not shown) | -46.2 |
| CCN(CC)CCNC(=S)Nc1ccc2nc3n(c(=O)c2c1)CCCCC3 | 0.152 |
| Cc1cc(Nc2c(C)n(C)n(-c3ccccc3)c2=O)n2c(nc3cc(F)c(F)cc32)c1C#N | 19.2 |
| CN1CCN(S(=O)(=O)c2ccc3c(c2)OCCO3)CC1 | 12.1 |
| CS(=O)(=O)Nc1cccc(C2=NN(S(=O)(=O)c3ccccc3)C(c3ccco3)C2)c1 (stereo not shown) | -29.9 |
| N#Cc1c(Oc2ccc3ccccc3c2)sc(C(=O)c2ccccc2)c1N | 11.1 |
| Cc1cnccc1CN(C)C(=O)CC1C(=O)NCCN1CC1CCCCC1 (stereo not shown) | -4.59 |
| CC(NC(=O)COc1ccccc1)C(c1ccccc1)N1CCN(C)CC1 (stereo not shown) | -9.29 |
| CCC1CCCCN1CCCNC(=O)Cn1ncc2c([nH]c3ccc(C)cc32)c1=O (stereo not shown) | -6.66 |
| COc1cc2c(cc1OC)CN(c1ccc(C(F)(F)F)cn1)CC2 | 15.9 |
| CCOC(=O)/C(C#N)=C/C=C1\C=Cc2ccccc2N1CC | 7.18 |
| Cc1ccc(C)c(Cn2c3ccccc3c3cnn(CC(=O)NCCCN4CCOCC4)c(=O)c32)c1 | -49.7 |
| CN1CCN(C(=O)CSc2nc(-c3ccco3)cc(C(F)(F)F)n2)CC1 | 15.3 |
| O=C(N/C(=C/c1ccccc1)C(=O)N1CCCCC1)c1ccc(Br)o1 | -7.64 |
| O=C(CCCCCNC(=O)N1CCn2c1nc1ccccc12)NCc1ccccc1Cl | -16.6 |
| O=C(Nc1cccc2cccnc12)c1ccc(Br)cc1Br | 21.6 |
| O=C(CCNC(=O)c1ccccc1Cl)Nc1nc(-c2ccccc2Cl)cs1 | -7.92 |
| COc1ccc(CN(Cc2ccccn2)C(=O)CN2C(=O)C(C)Oc3ccccc32)cc1 (stereo not shown) | -3.36 |
| Br.CCOC(=O)c1c(CSC(=N)N)n(C)c2cc(Br)c(OC(C)=O)cc12 | -68.7 |
| CC1(c2ccc(OC(F)F)cc2)NC(=O)N(CC(=O)Nc2ccc(OC(F)F)cc2)C1=O (stereo not shown) | -94.9 |
| CN1CCC(NCCC(c2ccc(F)cc2)c2ccc(Cl)cc2)CC1 (stereo not shown) | -71.5 |
